Results published in PubChem BioAssay (Tox21).
Results filed as inconclusive are left out. Activity calls are given as the source filed them. Unless noted, the call rests on the fitted dose curve; in most records, active means well fitted curve in the direction sought with a large enough effect in the repeat runs; inconclusive means weak or mixed curves; inactive means no such curve, though single readings can be large; an effect the other way counts as inactive or inconclusive.

Key:
[1] = target: Retinoic acid receptor RXR-alpha (Homo sapiens) (UniProt P19793); test: qHTS assay to identify small molecule agonists of the RXR signaling pathway (AID 1159527; calls by dose curve; further: nearly all actives have a fitted effect of over 35% in size)
Summary of the method: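 16 hr incubation of compound-treated RXR-alpha-UAS-bla HEK 293T cells (2% charcoal-stripped FBS, 37 C) preceded a 2 hr room-temperature LiveBLAzer FRET substrate step and blue/green fluorescence measurement.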

[2] = qHTS assay to identify small molecule agonists of the RXR signaling pathway - cell viability counter screen (AID 1159529);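 further: HEK 293T cells carrying an RXR-alpha UAS beta-lactamase reporter; series mostly up to about 77 µM; nearly all actives have a fitted effect of over 50% in size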
Summary of the method: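 In this parallel viability measure, GeneBLAzer RXR-alpha HEK 293T cells (2% charcoal-stripped FBS) were given a 5 hr preincubation, treated with compounds 16 hr at 37 C, and read by CellTiter-Glo luminescence.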

[3] = qHTS assay to identify small molecule antagonists of the retinoid acid receptor (RAR) signaling pathway - cell viability counter screen (AID 1159551); further: nearly all actives have a fitted effect of over 35% in size
Summary of the method: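 Cytotoxicity counter screen: ATP content quantified by CellTiter-Glo luminescence in C3RL4 cells treated 6 hr at 37 C with compound and retinol (1 uM final). Cells plated at 1,000/well and cultured overnight before dosing.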

[4] = qHTS assay to identify small molecule antagonists of the estrogen related receptor (ERR) signaling pathway from Tox21 library - cell viability counter screen (AID 1224834); further: nearly all actives have a fitted effect of over 30% in size
Summary of the method: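 CellTiter-Fluor fluorescence, read after 30 min at 37 C, measures viability of ERR cells. Cells plated at 2,000/well and incubated 6 h before pin-tool compound addition, then exposed 17.5 hours at 37 C.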

[5] = qHTS assay to identify small molecule agonists of the constitutive androstane receptor (CAR) signaling pathway - cell viability counter screen (AID 1224836); further: series mostly up to about 92 µM; nearly all actives have a fitted effect of over 45% in size
Summary of the method: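 Using CellTiter-Fluor, viability of HepG2 cells harbouring hCAR and CYP2B6-2.2kb was measured following 23 h incubation with a 15-concentration compound series plus PK11195 (0.75 uM final).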

[6] = qHTS assay to identify small molecule antagonists of the constitutive androstane receptor (CAR) signaling pathway - cell viability counter screen (AID 1224837); further: series mostly up to about 92 µM; nearly all actives have a fitted effect of over 45% in size
Summary of the method: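 Cytotoxicity counter-screen: CellTiter-Fluor fluorescence after 23 h compound exposure (15-point qHTS) in double-stable HepG2-CYP2B6-hCAR cells, with 50 nM CITCO added.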

[7] = target: Nuclear receptor subfamily 1 group I member 3 (Homo sapiens) (UniProt Q14994); test: qHTS assay to identify small molecule agonists of the constitutive androstane receptor (CAR) signaling pathway (AID 1224839);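 further: HepG2 cells stably carrying human CAR and a CYP2B6 luciferase reporter; series mostly up to about 92 µM; nearly all actives have a fitted effect of over 15% in size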
Summary of the method: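 Double-stable HepG2 cells (hCAR, CYP2B6-2.2kb) seeded 4 h before compound addition. Exposure 24 h with 0.75 uM PK11195 final. Luciferase detected by ONE-Glo.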

[8] = qHTS assay to identify small molecule antagonists of the estrogen related receptor signaling pathway with the pleiotropic PPARgamma coactivator (PGC) from Tox21 10K library - cell viability counter screen (AID 1224840; active means well fitted cell-killing curve with a large enough effect in the repeat runs, not every such curve was filed as active; further: nearly all actives have a fitted effect of over 40% in size)
Summary of the method: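 Counter-screen for cytotoxicity: after 17.5 h compound exposure at 37 C, CellTiter-Fluor reagent added to PGC/ERR cells for 30 min and fluorescence read. Cells were seeded at 2,000 per well 6 h before dosing.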

[9] = target: Luciferin 4-monooxygenase (Photinus pyralis) (UniProt P08659); test: qHTS assay to identify small molecule inhibitors of firefly luciferase (AID 1224835); further: series mostly up to about 120 µM; nearly all actives have a fitted effect of over 25% in size
Summary of the method: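 Quantitative HTS format; KM concentrations of both substrates. Purified P. pyralis FLuc activity quantified from luminescence images.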

[10] = target: Nuclear receptor subfamily 1 group I member 3 (Homo sapiens) (UniProt Q14994); test: qHTS assay to identify small molecule antagonists of the constitutive androstane receptor (CAR) signaling pathway (AID 1224838);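 further: HepG2 cells stably expressing hCAR with CYP2B6 luciferase reporter stimulated by CITCO; nearly all actives have a fitted effect of over 40% in size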
Summary of the method: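 Antagonism measured as luciferase signal (ONE-Glo, 30 min, room temperature) in CAR-stimulated cells: HepG2-CYP2B6-hCAR double-stable line exposed 24 hr at 37 C to compound in a 15-point series plus 50 nM CITCO.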

[11] = qHTS assay to identify small molecule antagonists of the estrogen related receptor signaling pathway with the pleiotropic PPARgamma coactivator (PGC) from Tox21 10K library (AID 1224841; call rule not given here; further: series mostly up to about 92 µM; actives are mostly falling curves and most rising ones were filed inactive; nearly all actives have a fitted effect of over 50% in size)
Summary of the method: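 Luminescence (One-Glo, 30 min at room temperature) after 18 h compound treatment at 37 C of PGC/ERR reporter cells plated at 2,000 cells/well and settled 6 h beforehand.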

[12] = qHTS assay to identify small molecule agonists of the estrogen related receptor signaling pathway with the pleiotropic PPARgamma coactivator (PGC) from Tox21 10K library (AID 1224842); further: nearly all actives have a fitted effect of over 15% in size
Summary of the method: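 PGC/ERR reporter cells (NTP line) were seeded 2,000 per well, rested 6 h at 37 C/5% CO2, then pin-dosed with compounds in DMSO for 18 h at 37 C; luciferase read by One-Glo luminescence after 30 min at room temperature.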

[13] = qHTS assay to identify small molecule antagonists of the estrogen related receptor (ERR) signaling pathway - cell viability counter screen (AID 1224818);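 further: series mostly up to about 46 µM; viability measured after 17.5 h of compound exposure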
Summary of the method: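 Cytotoxicity counter screen: fluorescence from CellTiter-Fluor, added after 17.5 h compound exposure at 37 C and read 30 min later. ERR cell line seeded at 2,000 cells/well, preincubated 6 h before dosing.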

[14] = qHTS assay to identify small molecule antagonists of the estrogen related receptor signaling pathway with the pleiotropic PPARgamma coactivator (PGC) cell viability counter screen (AID 1224822; further: series mostly up to about 46 µM)
Summary of the method: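 Viability counter-screen read by fluorescence intensity after 30 min with CellTiter-Fluor at 37 C; PGC/ERR reporter cells were exposed to compounds for 17.5 h at 37 C following a 6 h preincubation.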

[15] = qHTS assay to identify small molecule antagonists of the retinoic acid receptor (RAR) signaling pathway (AID 1159552; further: nearly all actives have a fitted effect of over 50% in size)
Summary of the method: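 C3RL4 RARE-luc cells, overnight plating; retinol 1 uM final added right after compound; 6 hr 37 C; luciferase read at 30 min RT.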

[16] = qHTS assay to identify small molecule agonists of the retinoic acid receptor (RAR) signaling pathway (AID 1159553)
Summary of the method: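 Luminescence was measured 30 min after luciferase reagent addition at room temperature. Before that, C3RL4 reporter cells (1,000 per well, plated overnight) were treated with compound for 6 hr at 37 C and 5% CO2.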

Measured: Potency

Sequence of Luciferin 4-monooxygenase (Photinus pyralis) (P08659 whole entry, looked up): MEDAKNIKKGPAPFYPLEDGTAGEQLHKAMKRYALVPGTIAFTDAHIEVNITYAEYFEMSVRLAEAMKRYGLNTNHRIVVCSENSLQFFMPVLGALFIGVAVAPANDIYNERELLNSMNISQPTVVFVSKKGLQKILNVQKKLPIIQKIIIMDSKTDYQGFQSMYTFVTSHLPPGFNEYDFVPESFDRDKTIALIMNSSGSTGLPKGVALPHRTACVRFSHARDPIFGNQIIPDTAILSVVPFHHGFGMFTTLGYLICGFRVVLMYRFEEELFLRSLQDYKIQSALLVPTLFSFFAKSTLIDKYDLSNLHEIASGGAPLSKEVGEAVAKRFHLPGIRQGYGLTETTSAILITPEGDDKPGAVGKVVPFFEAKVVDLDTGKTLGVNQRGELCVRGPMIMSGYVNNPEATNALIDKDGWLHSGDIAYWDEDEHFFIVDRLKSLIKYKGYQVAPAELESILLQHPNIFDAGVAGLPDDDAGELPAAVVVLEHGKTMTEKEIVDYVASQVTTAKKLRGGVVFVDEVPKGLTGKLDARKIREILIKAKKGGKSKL
Sequence of Retinoic acid receptor RXR-alpha (Homo sapiens) (P19793 whole entry, looked up): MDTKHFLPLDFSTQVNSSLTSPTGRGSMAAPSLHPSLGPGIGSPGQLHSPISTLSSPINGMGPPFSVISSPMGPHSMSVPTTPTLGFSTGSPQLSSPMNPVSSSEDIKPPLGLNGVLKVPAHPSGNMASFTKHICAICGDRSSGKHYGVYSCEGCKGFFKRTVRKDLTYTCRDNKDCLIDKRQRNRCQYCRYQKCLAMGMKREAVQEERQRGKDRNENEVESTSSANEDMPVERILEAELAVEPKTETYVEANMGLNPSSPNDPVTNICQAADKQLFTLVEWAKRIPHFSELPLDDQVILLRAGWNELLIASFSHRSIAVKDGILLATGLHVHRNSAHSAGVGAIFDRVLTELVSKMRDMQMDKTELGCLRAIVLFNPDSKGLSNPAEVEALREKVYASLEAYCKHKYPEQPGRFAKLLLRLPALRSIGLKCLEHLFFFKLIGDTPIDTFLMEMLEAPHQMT
Sequence of Nuclear receptor subfamily 1 group I member 3 (Homo sapiens) (Q14994 whole entry, looked up): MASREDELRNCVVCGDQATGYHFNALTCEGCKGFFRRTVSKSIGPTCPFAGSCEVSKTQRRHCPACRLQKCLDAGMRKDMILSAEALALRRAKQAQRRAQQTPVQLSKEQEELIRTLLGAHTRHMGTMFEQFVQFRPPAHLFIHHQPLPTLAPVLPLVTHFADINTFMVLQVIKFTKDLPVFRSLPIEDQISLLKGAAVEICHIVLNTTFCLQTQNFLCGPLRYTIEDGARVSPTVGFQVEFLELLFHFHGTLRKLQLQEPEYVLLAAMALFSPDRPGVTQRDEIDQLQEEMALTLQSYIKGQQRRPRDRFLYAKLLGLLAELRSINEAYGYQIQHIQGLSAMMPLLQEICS

O=C1C(CCS(=O)c2ccccc2)C(=O)N(c2ccccc2)N1c1ccccc1 (stereo unspecified)
inactive: [1] | [2] | [3] | [4] | [5] | [6] | [7] | [8]

CO[Si](OC)(OC)OC
inactive: [1] | [2] | [3] | [4] | [9] | [6] | [10] | [7] | [8]

Nc1ccn(C2CO[C@H](CO)O2)c(=O)n1 (stereo partly specified)
inactive: [1] | [2] | [3] | [9] | [5] | [6] | [8] | [11] | [12]

CN(C)CCOC(c1ccc(Cl)cc1)c1ccccn1 (stereo unspecified)
inactive: [1] | [2] | [3] | [4] | [9] | [6] | [10] | [7] | [8]

OCC(CO)(CO)COCC(CO)(CO)CO
inactive: [1] | [2] | [3] | [4] | [9] | [10] | [7] | [8]

CCCOCC(C)OCC(C)O (stereo unspecified)
inactive: [1] | [2] | [3] | [5] | [6] | [8] | [11] | [12]

N[C@@H](CS)C(=O)O
inactive: [1] | [2] | [3] | [5] | [6] | [8]

CC1=CCC2C(C1)C2(C)C (stereo unspecified)
inactive: [1] | [2] | [3] | [9] | [6] | [10] | [7] | [8]

C=C(C)C(=O)NCCCN(C)C
inactive: [1] | [2] | [3] | [9] | [6] | [8]

CC(=O)OC(C)(C)C
inactive: [1] | [2] | [4] | [9] | [5] | [8] | [11] | [12]

NCCN1CCNC1=O
inactive: [1] | [2] | [4] | [5] | [6] | [10] | [7] | [8]

O=C1OC(=O)c2cc([N+](=O)[O-])ccc21
inactive: [1] | [2] | [3] | [5] | [6] | [8]

C=CCOCC(O)CS(=O)(=O)O (stereo unspecified)
inactive: [1] | [2] | [4] | [9] | [5] | [6] | [7] | [8]

CCCCCCCCCCCl
inactive: [1] | [2] | [3] | [5] | [6] | [8] | [11] | [12]

CC(C)COC(=O)c1ccccc1O
inactive: [1] | [2] | [3] | [9] | [10] | [7] | [8]

CCN(CC)C(=O)c1ccc(O)c(OC)c1
not listed: [3] | [11] | [12] | [15] | [16]
inactive: all other assays above

O=C(O)C1CCC1
inactive: [1] | [2] | [3] | [5] | [6] | [8]

CNc1ncnc2nc[nH]c12
not listed: [3] | [7] | [10] | [13] | [14] | [16]
inactive: all other assays above

CC(=O)O[C@H](CC(=O)[O-])C[N+](C)(C)C
inactive: [1] | [2] | [4] | [9] | [6] | [8] | [11] | [12]

CC(C)CCCC(C)NCCC(C)C (stereo unspecified)
inactive: [1] | [2] | [4] | [9] | [8] | [11] | [12]

O=C(O)CCNC(=O)c1ccc(N=Nc2ccc(O)c(C(=O)O)c2)cc1
inactive: [1] | [2] | [3] | [5] | [6] | [10] | [7] | [8]

NC(=O)Nc1nc2ccccc2[nH]1
not listed: [3] | [4] | [11] | [12] | [13] | [14]
inactive: all other assays above

CC(=O)N[C@@H](CCC(N)=O)C(=O)O
inactive: [1] | [2] | [4] | [9] | [5] | [6] | [7] | [8]

Cc1ncc(CSSCc2cnc(C)c(O)c2CO)c(CO)c1O
inactive: [1] | [2] | [4] | [5] | [6] | [8] | [11] | [12]

O=C(CCOCCOCCOCCOCCC(=O)Nc1c(I)cc(I)c(C(=O)O)c1I)Nc1c(I)cc(I)c(C(=O)O)c1I
inactive: [1] | [2] | [15] | [16] | [4] | [9] | [5] | [6] | [8]
